# Measurements published in the supplement of paper PMC10037445.
# Over roughly 2,900 compounds, “NF-kB SEAP reporter activity, fold change vs agonist alone” has its median near 0.99; the highest 2% begin near 2.6. The entries come from a sample that favours the highest values as a whole.
# How the values were obtained:
# RAW-Dual [1] = experiment: NF-kB SEAP reporter activity, fold change vs agonist alone; higher = enhanced NF-kB activity; conditions: library stock concentration (final ~1000-fold dilution): 10 mM, cytotoxicity flag (confluency mask): not cytotoxic
# How it was run: (§1)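 Library stock was pin-tooled at 50 nL into 384-well plates of RAW-Dual macrophages (50,000 cells/well, DMEM), followed 1 h later by a PRR agonist, and the cells were kept at 37 °C, 5% CO2. Supernatant collected after 20 hours was read for IRF by QuantiLuc luminescence and for NF-κB by QuantiBlue absorbance at 620 nm. Reporter activity is fold change over agonist-alone wells, and a well counted as cytotoxic when its IncuCyte confluency was below 70% of agonist controls in both mask sets.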
# RAW-Dual [2] = experiment: NF-kB SEAP reporter activity, fold change vs agonist alone; cytotoxicity flag (confluency mask): not cytotoxic; higher = enhanced NF-kB activity
# How it was run: as §1
# [3] = agonist: ODN 1826 (TLR9) 0.5 ug/mL
# [4] = agonist: Pam2CSK4 (TLR2/6) 0.1 ug/mL
# [5] = agonist: Pam3CSK4 (TLR2/1) 0.1 ug/mL
SMILES,NF-kB SEAP reporter activity (RAW-Dual [1]; agonist: Imiquimod (TLR7) […]),NF-kB SEAP reporter activity (RAW-Dual [1]; agonist: MPLA (TLR4) […]),NF-kB SEAP reporter activity (RAW-Dual [2]; agonist: LPS (TLR4) 0.1 ug/mL),NF-kB SEAP reporter activity (RAW-Dual [2]; [3]),NF-kB SEAP reporter activity (RAW-Dual [2]; [4]),NF-kB SEAP reporter activity (RAW-Dual [2]; [5])
Cc1n[nH]c2ncc(C(=O)N3CCCC3c3ccc(Cl)cc3)cc12 (configuration not stated),1.44,1.77,,,,
COC(=O)NC(C(=O)N1CCCC1c1ncc(-c2ccc(-c3ccc(-c4cnc(C5CCCN5C(=O)C(NC(=O)OC)C(C)C)[nH]4)cc3)cc2)[nH]1)C(C)C (configuration not stated),1.24,1.31,,,,
Cc1n[nH]c2ncc(C(=O)N3CCCC3c3ccc(Cl)cc3)cc12 (configuration not stated) (library stock concentration (final ~1000-fold dilution): 10 mM),,,2.51,2.07,1.61,2.59
COC(=O)NC(C(=O)N1CCCC1c1ncc(-c2ccc(-c3ccc(-c4cnc(C5CCCN5C(=O)C(NC(=O)OC)C(C)C)[nH]4)cc3)cc2)[nH]1)C(C)C (configuration not stated) (library stock concentration (final ~1000-fold dilution): 10 mM),,,1.88,0.935,0.867,0.8
Cn1ncc(Cl)c1-c1cc(C(=O)NC(CN)Cc2cccc(F)c2)sc1Cl (configuration not stated) (library stock concentration (final ~1000-fold dilution): 10 mM),,,1.53,1.27,1,1.15
Cn1ncc(Cl)c1-c1cc(C(=O)NC(CN)Cc2cccc(F)c2)sc1Cl (configuration not stated),1.39,1.77,,,,
CCCC(NC(=O)C1C2CCCC2CN1C(=O)C(NC(=O)C(NC(=O)c1cnccn1)C1CCCCC1)C(C)(C)C)C(=O)C(=O)NC1CC1 (configuration not stated) (library stock concentration (final ~1000-fold dilution): 10 mM),,,1.3,0.887,0.68,0.601
CCCC(NC(=O)C1C2CCCC2CN1C(=O)C(NC(=O)C(NC(=O)c1cnccn1)C1CCCCC1)C(C)(C)C)C(=O)C(=O)NC1CC1 (configuration not stated),0.65,1.02,,,,
Nc1nc(F)nc2c1ncn2C1OC(CO)C(O)C1O (configuration not stated) (library stock concentration (final ~1000-fold dilution): 10 mM),,,1.1,1.03,1.06,1.22
Nc1nc(F)nc2c1ncn2C1OC(CO)C(O)C1O (configuration not stated),0.92,0.844,,,,
CC(C)CC(NC(=O)C(CCc1ccccc1)NC(=O)CN1CCOCC1)C(=O)NC(Cc1ccccc1)C(=O)NC(CC(C)C)C(=O)C1(C)CO1 (configuration not stated) (library stock concentration (final ~1000-fold dilution): 10 mM),,,0.318,1.18,0.683,0.456
CC(C)CC(NC(=O)C(CCc1ccccc1)NC(=O)CN1CCOCC1)C(=O)NC(Cc1ccccc1)C(=O)NC(CC(C)C)C(=O)C1(C)CO1 (configuration not stated),2.33,0.832,,,,
CCc1c(N(CC)C2CCOCC2)cc2oc(C3CCN(C(C)C)CC3)cc2c1C(=O)NCc1c(C)cc(C)[nH]c1=O (library stock concentration (final ~1000-fold dilution): 10 mM),,,1.13,0.983,1.04,0.941
CCc1c(N(CC)C2CCOCC2)cc2oc(C3CCN(C(C)C)CC3)cc2c1C(=O)NCc1c(C)cc(C)[nH]c1=O,1.34,1.04,,,,
